Measured values from the supplement of paper PMC11417369.
± gives the standard deviation of the averaged measurements. The full ranking holds about 25,000 sequences; the median of “ln(normalized median fluorescence intensity)” is about 8.6, and the highest 2% start at about 10. The list comes from a sample in which the highest values are over-represented; it also holds similar and randomly drawn sequences.

Test system: PfAP2-EXP AP2 domain (GST-tagged)
Experiment: gcPBM binding intensity (ln(normalized median fluorescence intensity)); higher = stronger DNA binding
Method in brief: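 An Agilent 4 × 180k array carrying primer-extended double-stranded 36-bp intergenic genomic probes and negative controls received GST-tagged P. falciparum DNA-binding domains expressed in E. coli, about 25 μg on average, for 1 h. The binding buffer contained 1× PBS, 1% milk, 0.2 mg/ml BSA, 0.5% salmon testes DNA and 0.03% Triton X-100. Binding intensity is the top Masliner-normalised natural-log median intensity across replicate spots of either probe orientation, read after Alexa488 anti-GST antibody staining and a 488 nm scan.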

| Sequence | gcPBM binding intensity (ln) |
| --- | --- |
| TGAACAGACGAGCACACACACACATATATATATATA [CACACA_site1019] | 10.2 ± 0.26 |
| ATATATATATATATAGTGCAAATATCTTCTTTATAA | 10.3 ± 0.3 |
| AAAAAAATATATATATATATATATATATATATATAT [TGCATGCA_negctrl_site7] | 10.1 ± 0.26 |
| AATAAAATAAGAAGCACACAAATATTATATATAAAA [CACACA_site3980] | 8.78 ± 0.42 |
| ATACACTAGAAAATTTTATAGTATTATTAATGTTAA [GTGCAC_negctrl_site101] | 8.19 ± 0.42 |
| TTTAAATAAAATATTACACACTTAGAAAAATATATA [CACACA_site3663] | 8.38 ± 0.28 |
| TATATATAAATATATGTGCACTTTTTATATTTATAT | 9.06 ± 0.099 |
| TACCATTATTTTAAGTGTACATACTAATTTATATAT [XGTACX_site6548] | 8.61 ± 0.28 |
| ATATAATTCAAATACAGTACATATACAATATATACA [XGTACX_site1191] | 8.21 ± 0.3 |
| TATTTTTTCTTAAACACACACATATATATATATAAT [CACACA_site5567] | 8.56 ± 0.39 |
| CAATTATTGTAATGCATGCACTGAATATAAAAAGAA | 10.3 ± 0.23 |
| ATATATATGTATATATGTACATATATGTATATATAT [XGTACX_site4772] | 8.66 ± 0.17 |
| AATACAAAAAAAGGTACACACATAATATATTTATTA [CACACA_site2628] | 8.7 ± 0.34 |
| TTATATATTTATAAATGTACATATAATTTTTTTATA [XGTACX_site4696] | 8.3 ± 0.32 |
| AAAAAACACGGACACACACACATATACATACATACA [CACACA_site5470] | 9.07 ± 0.3 |
| TTTTTGTTTTTGTTTTGTACTCATACATACTATCAT [XGTACX_site4210] | 8.99 ± 0.44 |
| TATATACATGCATATACACACATATATTTATTTATA [CACACA_site6327] | 8.7 ± 0.33 |
| AAAAAAAAAATATATATATATATATATATATATATA [GTGCAC_negctrl_site467] | 9.95 ± 0.53 |
| TATACATATATTATATGTACATATATATATAATATA [XGTACX_site2942] | 8.29 ± 0.28 |
| GCTTAGTTATATAACTGTACTATTTTTATTTATATG [XGTACX_site884] | 9.16 ± 0.83 |
| TTATATTTTTACAAGAGTACATATATATATATATAT [XGTACX_site5383] | 10.2 ± 0.31 |
| ATATATATATATATATGTACATATATATACATATAT [XGTACX_site6987] | 10.1 ± 0.43 |
| AATCAAAACATTAAAAAGAAAAAATATATATATATA [CACACA_negctrl_site366] | 10.2 ± 0.26 |
| TTATATAACACGGGGAGGACACAAGAAATAAAGAGC [XGTACX_site2148] | 9.13 ± 0.29 |

| Sequence | gcPBM binding intensity (ln) |
| --- | --- |
| TATTTTGTATTCATTTGTCACATATAATAGATAGGA [TGCATGCA_negctrl_site9] | 8.69 ± 0.32 |
| GGAAAAAATATATGCACACCCCCCAAAAAAAAAAAA [CACACA_site2222] | 10.95 ± 0.099 |
| AAAAATTTTATATTCACACACATATTTATATTTATA [CACACA_site6439] | 8.25 ± 0.27 |
| AATATATACATACATACATGCATACATATATATAAC [TGCATGCA_site371] | 8.73 ± 0.23 |
| TTATAATTTAATAAATGTACATAAATAATATACATA [XGTACX_site7271] | 8.26 ± 0.18 |
| TTATGTAAATAATTTTGTACTTAAATTATTATATAA [XGTACX_site1491] | 8.08 ± 0.4 |
| AAAATATATACAATATGTACATATATATATATATAT [XGTACX_site1898] | 9.96 ± 0.35 |
| AAAGAAAGTACCTTCACACATATAAGAATATAATAT [CACACA_site5214] | 8.6 ± 0.52 |
| ATATATATATATATATGTACATATATATATGTATAT [XGTACX_site3959] | 10.2 ± 0.33 |
| TACAAAAGCGATACGGCACACATTTCCTGTTTAAAT [CACACA_site2746] | 8.74 ± 0.33 |
| TATATATATACATACATACACACATATATATATATA [CACACA_site4109] | 10.1 ± 0.67 |
| TACCTATACAGACACACACACACACGCCCACAAAAA [CACACA_site6375] | 8.77 ± 0.35 |
| ATTCTAAATAAATGTACACACAAAAATAAATGTATA [CACACA_site1732] | 8.61 ± 0.31 |
| AAAAAAAAAAAACACACACACACACCCAAATATATA [CACACA_site150] | 8.49 ± 0.61 |
| AATATATAGAGAGATATGCACACTGTATGAATGCAC [CACACA_site2677] | 8.58 ± 0.014 |
| TTTATATATATAAATATGTAGATAACAATATTCTGA [TGCATGCA_negctrl_site554] | 8.16 ± 0.44 |
| TCTGGATTGGATTACAAGAAAATAAAATATAAAATA [CACACA_negctrl_site122] | 8.38 ± 0.4 |
| TAAGTTCCCTTTGAATGTACATATAATGAAAAGAAA [XGTACX_site826] | 8.76 ± 0.37 |
| TACATCTTACTACTTATAATATAATATAGTATGAAT [TGCATGCA_negctrl_site8] | 8.21 ± 0.43 |
| ACAGCTCTAGGACATGCATGTTATATAGAAAAAGAG [TGCATGCA_site703] | 9.59 ± 0.32 |
| TATATTAAATATTACACACATACATTTAGTGTCAAA [CACACA_site1990] | 8.35 ± 0.37 |
| ACCCTATATGTAACTACACACCGCATATTGTTTACT [CACACA_site3071] | 9.19 ± 0.43 |
| GAAGATTTATCTTGCACACGCAAAAAAAAAAAAAAA [CACACA_site154] | 8.4 ± 0.27 |
